# Compound activity (PubChem BioAssay)
# JMJD2A Tudor: blocks the human JMJD2A Tudor domain. O75164. AlphaScreen JMJD2A-Tudor / H3K4me3 peptide binding. Potency, µM (doses to about 114 µM), for inactives: at the top dose activity change, negative = inhibition, most hits filed as inhibitors. 4.4% of 390,000 active. AID 504339; also: potency is read from the fitted curve at half-maximal effect; % is scaled to controls: 0 for no effect and ±100 for the full control effect; nearly all actives have a fitted effect of over 50% in size
# Six1-Eya2 inh: inhibitors of human Six1/Eya2 interaction. AID 651725. 0.56% of 360,000 active. activity change, % (concentration not given with the values). AlphaScreen GST-Six1/His-Eya2 binding, biochemical; stronger effect = lower value; in the data active = activity change below about -65%; inconclusive = mostly about -30% to -63%; also: % is scaled to controls: 0 for no effect and ±100 for the full control effect
#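 Homogeneous AlphaScreen proximity assay pairing GST-Six1 with His-tagged Eya2 (added as 5X mix: 250 nM and 500 nM) in 50 mM Tris pH 8.0, 300 mM NaCl, 1 mM TCEP. Glutathione donor and nickel acceptor beads; 1 h, 37 °C, dark.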
# BAZ2B block: inhibitors of human BAZ2B bromodomain; AlphaScreen BAZ2B-H3K14Ac peptide displacement; 4.4% of 360,000 active; Potency, µM (top dose mostly 114 µM), without a hit: at the top dose activity change, negative = inhibition, actives largely listed as inhibitors; Q9UIF8; also: potency is read from the fitted curve at half-maximal effect; % is scaled to controls: 0 for no effect and ±100 for the full control effect; nearly all actives have a fitted effect of over 60% in size
#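 BAZ2B (50 nM) with biotin-H3(5-23)K14Ac peptide (50 nM) in PBS pH 7.4, 0.01% Tween-20, preformed 30 min, then compound 30 min at room temperature; top concentration 110uM. AlphaScreen streptavidin donor/nickel chelate acceptor beads (10 ug/mL final), 20 min dark, signal read.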
# HP1b chromo inh: inhibitors of HP1-beta chromodomain binding to methylated histone tails; P83916; 0.56% of 390,000 active; Potency, µM (doses to about 114 µM), for inactives: at the highest dose activity change, negative = inhibition, most hits filed as inhibitors; AlphaScreen HP1-beta / biotin-H3K9me3 peptide binding; also: potency is read from the fitted curve at half-maximal effect; nearly all actives have a fitted effect of over 70% in size
# Target sequence (P83916 whole entry, looked up): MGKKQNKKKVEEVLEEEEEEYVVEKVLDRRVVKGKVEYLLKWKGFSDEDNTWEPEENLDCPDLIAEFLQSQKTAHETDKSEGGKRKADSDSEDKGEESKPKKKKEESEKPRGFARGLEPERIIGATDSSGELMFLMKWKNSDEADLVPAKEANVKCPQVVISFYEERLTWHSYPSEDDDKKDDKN
#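 HP1-beta protein (50 nM final) preincubated 30 min at room temperature with biotinylated H3(1-18)K9me3 peptide (50 nM) in PBS pH 7.4, 0.01% Tween-20, then compound added for 30 min. AlphaScreen streptavidin donor/nickel chelate acceptor beads (10 ug/mL final), 30 min dark, luminescence read.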
# G9a block: inhibitors of human histone lysine methyltransferase G9a. Potency, µM (series often up to 102 µM), inactives show at the top dose activity, negative = inhibition, hits mostly inhibitors. 8.8% of 350,000 active. AID 504332. G9a H3K9 monomethylation, AlphaScreen, 2 h; also: potency is read from the fitted curve at half-maximal effect; % is scaled to controls: 0 for no effect and ±100 for the full control effect; nearly all actives have a fitted effect of over 75% in size
# Target sequence (Q96KQ7 913-1193 limits assumed): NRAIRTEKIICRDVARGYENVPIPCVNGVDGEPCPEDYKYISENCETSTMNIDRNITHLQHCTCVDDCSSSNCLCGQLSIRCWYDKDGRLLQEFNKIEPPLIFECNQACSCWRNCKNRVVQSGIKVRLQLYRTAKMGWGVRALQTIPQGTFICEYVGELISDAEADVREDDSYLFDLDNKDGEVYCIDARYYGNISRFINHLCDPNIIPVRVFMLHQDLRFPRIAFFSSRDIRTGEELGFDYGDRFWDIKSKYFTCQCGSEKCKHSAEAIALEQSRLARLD
#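 AlphaScreen detection with an anti-monomethyl H3K9 antibody quantified product after a 2 h room-temperature reaction containing 500 nM biotinylated H3K9 peptide, 20 µM SAM and 20 nM enzyme, which had been preincubated 15 min with compound.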
# CtBP-E1A inh: inhibitors of CtBP/E1A interaction. 0.49% of 340,000 active. activity change, % (test concentration not listed). AlphaScreen GST-E1A/His-CtBP binding, 1536-well; stronger effect = lower value; in the data active = activity change below about -65%; inconclusive = mostly about -30% to -63%; also: % is scaled to controls: 0 for no effect and ±100 for the full control effect
#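 Protein mix (5X: 125 nM each GST-E1A, His-CtBP) was incubated with pinned compound 2 h at 37 deg C in dark, in 50 mM Tris pH 8.0 buffer with 300 mM NaCl. Glutathione donor and nickel acceptor beads followed; AlphaScreen signal read after 1 h.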
# * = called active by the depositor; ? = inconclusive; · = no result given; ! = not active in a repeat; [ ] = another dose, or the depositor's remark. Shown are actives, neighbours in structure and some others; about 10% of the full set was active somewhere. Unless noted, calls follow the shape of the dose curve; as a rule, active = well fitted inhibition curve with a large enough effect; inconclusive = small, poorly fitted or top-dose-only effect; inactive = no such curve, though single readings can be large or run the other way.
SMILES,JMJD2A Tudor,Six1-Eya2 inh,BAZ2B block,HP1b chromo inh,G9a block,CtBP-E1A inh
CCOc1cccc(C(=O)NC(=S)Nc2cccnc2)c1,?,-1.5,-33.1%,7.3%,10µM*,4.0
O=C(CN1C(=O)C2CCCCN2c2ccc(C(=O)N3CCCC3)cc21)NCc1cccc(F)c1 (configuration not stated),-16.9%,·,-4.4%,10.1%[57 µM],0.5%[59 µM],·
COc1cccc(NC(=O)CN(C)C(=O)c2ccc(N3CCCCC3)c([N+](=O)[O-])c2)c1,?,-21.3,?,-16.1%,19.8%[12.7 µM],-10.7
CCN1C(=O)C(Cc2nc3ccccc3c(=O)n2-c2ccc(OC)cc2)c2ccccc21 (configuration not stated),-20.1%,·,-19.3%,16.0%,-4.4%[59 µM],·
O=C(c1ccc(F)cc1)N1CCN(c2ccc([N+](=O)[O-])c(N3CCCCC3)c2)CC1,?,?,?,-16.0%,28.2µM*,-21.5
Cc1ccc(-n2nc(CO)c(C(=O)NCCCc3ccccc3)n2)cc1,-0.6%,·,5.0%,47.9%,26.2%[59 µM],·
Cc1cc(Nc2ccc(F)c(Cl)c2)n2nc(C)nc2n1,2.8%,-1.0,5.1%,23.3%,?,-2.5
COc1cc(/C=C(\C#N)c2nc3ccccc3n2C)cc(OC)c1O,-26.2%,-9.0,-35.7%,1.7%,22.4µM*,-9.6
N#Cc1nc(NC2CCCC2)c2ncn(-c3cc(F)cc(F)c3)c2n1,8.2%,·,·,·,·,·
C/C(=N/NC(=O)CNc1ccc(C)cc1)c1ccc(Br)s1,?,-2.6,-18.2%,-4.6%,35.5µM*,-3.3
CC(C)C(=O)N(Cc1ccc2c(c1)OCO2)Cc1ccccn1,56.2µM*,0.2,?,1.9%,39.8µM*,3.2
CCn1c2ccccc2c2cc(NC(=O)CN3CCCC3)ccc21,?,1.9,-42.9%,-13.8%,?,-11.1
CCNC(=O)/C=C/c1cccc(Br)c1,·,·,·,·,-19.2%[12.7 µM],·
Oc1ccc(C(=S)N2CCCC2)cc1,-6.3%,-3.6,-2.6%,-19.3%,·,·
O=C(Nc1cc(C(F)(F)F)ccc1N1CCCC1)c1ccc2c(c1)OCO2,-19.9%,-3.5,-20.0%,51.4%,44.7µM*,-3.7
COc1ccc2oc(C(=O)NCCc3ccccc3)c(C)c2c1,8.8%,1.8,8.0%,26.7%,-10.1%[2.33 µM],-6.1
Cc1cc(C)cc(-n2ccnc2SCC(=O)Nc2ccccc2F)c1,?,·,28.2µM*,?,14.1µM*,·
Cc1cc(NC(=O)CCCOc2ccc(Cl)cc2Cl)no1,1.2%,-2.5,-3.3%,27.5%,0.5%[12.7 µM],18.8
COc1ccccc1CCN1COc2c(cc3c(C)c(C)c(=O)oc3c2C)C1,-17.0%,·,9.1%,78.4%,28.7%[59 µM],·
C[C@@H]1NC(=O)[C@H](CCCN=C(N)N)NC(=O)c2cc([N+](=O)[O-])cc(I)c2NCCC[C@@H](C(N)=O)NC1=O,-18.9%,-0.4,-7.8%,0.8%,56.2µM*,-1.7
COc1cccc(CNC(=O)c2ccc(-n3c(C)cc4c3CCC(C)C4)cc2)c1 (configuration not stated),-21.1%,·,-18.8%,24.7%,-9.8%[59 µM],·
NC(=O)c1c(NC(=O)Cc2cccs2)sc2c1CCC2,-11.2%,-10.7,-5.7%,36.5%,19.0%[12.7 µM],-8.8
Cc1ccc(NC(=O)CN2C(=O)c3cccnc3Oc3ccc(Cl)cc32)cc1,-9.6%,·,0.4%,27.8%,-29.8%[59 µM],·
COc1cccc(C(=O)Nc2cccc(OCc3cc(=O)n4cc(C)ccc4n3)c2)c1,-15.3%,·,2.6%,23.1%[57 µM],-3.1%[59 µM],·
O=C(O)c1cc(NN=Nc2cccc([N+](=O)[O-])c2)cc([N+](=O)[O-])c1,-25.1%,-5.1,?,8.1%,?,-2.6
SMILES,JMJD2A Tudor,Six1-Eya2 inh,BAZ2B block,HP1b chromo inh,G9a block,CtBP-E1A inh
COC(=O)CNC(=O)C(Cc1c[nH]c2ccccc12)NC(=O)Oc1ccccc1 (configuration not stated),1.7%,-1.5,0.708µM*,14.3%,·,4.7
CCC1CCC(C(=O)NNC(=O)c2cc(-c3ccco3)[nH]n2)CC1 (configuration not stated),-19.2%,7.5,?,18.6%,14.1µM*,-9.6
COc1ccc(CNC(=O)c2ccc(S(=O)(=O)N3CCOCC3)cc2)cc1,0.7%,0.4,-2.2%,24.6%,-23.0%,4.6
COc1ccc(-c2nc(NC(=O)c3ccccc3)sc2-c2ccc([N+](=O)[O-])cc2)cc1,-31.5%,-0.3,-1.8%[57.1 µM],4.4%,19.2%,-13.6
CCCc1cc(=O)[nH]c2nnc(SCC(=O)Nc3cccc(C)c3)n12,2.3%,·,-2.3%,31.6%,1.7%[59 µM],·
CCCn1c(SCC(=O)Nc2nnc(C)s2)nnc1-c1ccoc1C,50.1µM*,-2.8,0.2%,-12.4%,-13.5%[12.7 µM],-1.4
COc1ccc(O)c(N)c1,·,·,50.1µM*,·,7.94µM*,·
Cc1cc(C)c(C#N)c(Sc2ccccc2N)n1,-13.9%,?,-23.2%,42.0%,7.94µM*,?
Cn1nc(C(=O)Nc2ccc(F)c(Cl)c2)c2c1-c1ccccc1S(=O)(=O)C2,-16.4%,·,-17.4%,27.1%,-29.8%[59 µM],·
Cc1cc2n(n1)C(c1ccccc1)CC(c1ccc(Br)cc1)=N2 (configuration not stated),22.9%,0.0,24.1%,91.4%,39.8µM*,-8.5
COc1ccccc1CN1CCc2c([nH]c3ccccc23)C1,20µM*,-0.6,50.1µM*,?,7.08µM*,·
CCN(CC)C(=O)CSc1ncccc1-c1nc2ccccc2[nH]1,-13.8%,-7.9,-12.0%,34.1%,50.1µM*,-10.5
COc1ccc2[nH]c(=O)c(CN(C(=O)c3ccccn3)C3CCCCC3)cc2c1,6.8%,18.8,16.5%,-13.5%,28.2µM*,15.6
c1ccc(-c2ccc(CN3CCSCC3)cc2)cc1,20µM*,-10.3,?,?,·,-4.7
CN(C(=S)Nc1cccnc1)c1ccc(O)cc1,?,3.0,-9.9%,?,1.58µM*,-3.8
CC(C)CC(C(=O)Nc1oc(-c2ccco2)c(-c2ccco2)c1C#N)N1C(=O)c2ccccc2C1=O (configuration not stated),?,?,31.6µM*,-24.9%,22.4µM*,-17.4
C=CCCN(C(C)C(=O)OC)S(=O)(=O)c1ccccc1Br (configuration not stated),2.1%,·,·,61.3%,·,·
CCN1CCN(CCOc2ccccc2OCc2ccccc2)CC1,12.6µM*,-7.1,22.4µM*,?,20µM*,·
CCCOc1ccc(/C(O)=C2/C(=O)C(=O)N(CCN(C)C)C2c2ccc(O)c(OC)c2)cc1 (configuration not stated),-29.4%,17.6,9.2%,49.6%,44.7µM*,6.9
O=C(NCc1ccc(F)cc1)C(=O)NCC(c1cccs1)S(=O)(=O)c1cccs1 (configuration not stated),-11.7%,·,3.4%,29.9%,1.9%[59 µM],·
